Values joined by “and” are separate entries in the source; they are usually repeats but may differ in a detail not shown here. Identical values can stand only once. Records with an inconclusive call do not appear. More than one record can exist for a structure, and the calls need not agree. Active and inactive are the calls of the source. Calls come from the whole dose curve; as a rule, active = well fitted curve in the direction sought with a large enough effect in the repeat runs; inconclusive = weak or mixed curves; inactive = no such curve, though single readings can be large; an effect the other way counts as inactive or inconclusive.

Test [1] in a line: A CellTox Green Cytotoxicity Assay to monitor cytotoxicity in HEK293 cells - 40 hour (AID 1224871). Note: nearly all actives have a fitted effect of over 45% in size. Note: potency is the fitted concentration of half-maximal effect. In a few lines:
(§1)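 HEK293 cells, 600/well, were preincubated 5 hours and then exposed to compounds at 37 C for up to 40 hours. A cell-impermeant cyanine dye staining dead-cell DNA was read by fluorescence at 0, 8, 16, 24, 32 and 40 h time points.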

Test [2] in a line: qHTS RealTime-Glo MT Cell Viability Assay in HEK293 cells - 16 hour (AID 1224872). Note: nearly all actives have a fitted effect of over 50% in size. Note: potency is the fitted concentration of half-maximal effect. In a few lines:
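Assay medium contained NanoLuc luciferase plus cell-permeant prosubstrate, added with HEK293 cells at 600 cells/well. After 5 h at 37 C/5% CO2 compounds were added; plates stayed at 37 C for 40 h with serial luminescence reads.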
Background: Quantitative high-throughput screening tests each substance at several concentrations.

A short description of test [3]: qHTS RealTime-Glo MT Cell Viability Assay in HepG2 cells - 8 hour (AID 1224873). Note: nearly all actives have a fitted effect of over 55% in size. Note: potency is the fitted concentration of half-maximal effect. The method in brief: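 HepG2 cells mixed with RealTime-Glo MT reagents (NanoLuc plus cell-permeant prosubstrate) were seeded at 600 cells/well, incubated 5 h at 37 C/5% CO2, then pinned with compounds in DMSO; nonlytic luminescence tracked viability during 40 h treatment.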
A short description of test [4]: qHTS RealTime-Glo MT Cell Viability Assay in HEK293 cells - 40 hour (AID 1224874). Note: nearly all actives have a fitted effect of over 50% in size. Note: potency is the fitted concentration of half-maximal effect. To be noted: RealTime-Glo luminescence; max response: stronger effect = lower value. In a few lines:
(§2)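 600 cells/well were plated with the nonlytic NanoLuc/prosubstrate reagent, pre-incubated 5 h, then given 23 nL of compound in DMSO. Incubation at 37 C for 40 h, with luminescence from viable-cell-reduced substrate read repeatedly from 0 h.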

Test [5] in a line: A CellTox Green Cytotoxicity Assay to monitor cytotoxicity in HEK293 cells - 24 hour (AID 1224875). Note: series mostly up to about 77 µM; nearly all actives have a fitted effect of over 45% in size. In a few lines: as §1
Test [6] in a line: qHTS RealTime-Glo MT Cell Viability Assay in HepG2 cells - 32 hour (AID 1224877). Note: nearly all actives have a fitted effect of over 55% in size. Note: potency is the fitted concentration of half-maximal effect. The method in brief:
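qHTS, HepG2, 600 cells/well, RealTime-Glo (NanoLuc + prosubstrate) added with cells; 5 h preincubation; DMSO compound addition; 37 C; luminescence at 0/8/16/24/32/40 h.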

Test [7] in a line: A CellTox Green Cytotoxicity Assay to monitor cytotoxicity in HepG2 cells - 24 hour (AID 1224878). Note: nearly all actives have a fitted effect of over 45% in size. Note: potency is the fitted concentration of half-maximal effect. In a few lines:
(§3)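 HepG2 cells, 600/well, preincubated 5 h with CellTox Green dye, then exposed to Tox21 compounds in DMSO at 37 C for up to 40 h. Dead-cell DNA fluorescence read at the indicated time point.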

The nature of test [8]: A CellTox Green Cytotoxicity Assay to monitor cytotoxicity in HepG2 cells - 40 hour (AID 1224879). Note: nearly all actives have a fitted effect of over 40% in size. Note: potency is the fitted concentration of half-maximal effect. In a few lines: as §3
Test [9] can be described thus: qHTS RealTime-Glo MT Cell Viability Assay in HEK293 cells - 0 hour (AID 1224880). Note: top concentration of the series differs between compounds; nearly all actives have a fitted effect of over 45% in size. The method in brief:
as §2

Test [10] in a line: A CellTox Green Cytotoxicity Assay to monitor cytotoxicity in HepG2 cells - 16 hour (AID 1224876). Note: nearly all actives have a fitted effect of over 45% in size. The method in brief: as §3
% is set by controls: 0 for no effect and ±100 for the full control effect.

Turning to `CC(=O)Nc1ccc2c(c1)Cc1cc(NC(C)=O)ccc1-2`, the Potency result in test [1], in test [2], in [3], in [5], in test [6] and in test [7] was “inactive” throughout. Further, the Potency result in test [8] and in test [9] was “inactive” throughout. Also, the max response in test [4] is 1.79% (inactive) and 3.64% (inactive).

Regarding `CN(C)C`, the Potency entry in test [1], in test [2], in test [5], in [10], in test [6] and in [7] was “inactive” throughout. For the same molecule, the Potency entry in test [8] and in test [9] was “inactive” each time. The max response in [4] is 3.08% (inactive) and -9.36% (inactive).

As to `CCCCCCCC/C=C\CCCCCCCC(=O)O`, the Potency result in test [1], in test [2], in test [3], in test [10], in [6] and in [7] was “inactive” in each case. Moreover, the Potency entry in test [8] and in test [9] was “inactive” each time. In addition, in test [4], the max response is 12.6% (inactive) and 4.42% (inactive).

`O=C(O)CCCCCCCCCCCC(=O)O`: the Potency is 27.1 µM (active) and inactive in test [1]; 48.2 µM (active) and inactive in test [8]. Further, the Potency result in test [2], in [3], in test [10], in [6], in [7] and in test [9] was “inactive” in each case. Besides, in test [4], the max response is 7.31% (inactive).

For `COc1ccc(C(=O)c2ccccc2O)c(O)c1`, the Potency in [1] was 34.6 µM (active). Besides, the Potency result in [2], in test [3], in test [5], in test [6], in [7] and in [8] was “inactive” throughout. In addition, the Potency entry in [9] is “inactive”. The max response in test [4] was -10.4% (inactive).

Consider `O=C(CCCN1CCC(O)(c2ccc(Cl)cc2)CC1)c1ccc(F)cc1`, for which the Potency in test [1] was 49 µM (active) and inactive; in [2] it was 13.8 µM (active) and 5.35 µM (active); in test [3], 49 µM (active) and inactive; in test [4], 21.9 µM (active) and 8.49 µM (active); in test [6], 49 µM (active) and inactive; in [7], 24.5 µM (active). Also, in [8], the Potency was 24.5 µM (active) and 26.8 µM (active). The Potency entry in [9] is “inactive”.

`CC(C)(Oc1ccc(Cl)cc1)C(=O)O`: the Potency entry in [1], in test [2], in test [3], in test [10], in [6] and in test [7] was “inactive” throughout. Further, the Potency result in test [8] and in test [9] was “inactive” in each case. Further, the max response in test [4] was 6.25% (inactive) and 5.25% (inactive).

For `CN1CCOCC1`, the Potency result in test [1], in test [2], in [3], in test [10], in [6] and in test [7] was “inactive” throughout. For the same molecule, the Potency result in test [8] and in [9] was “inactive” in each case. The max response in test [4] is 8.86% (inactive) and 4.46% (inactive).

Take `CC(=O)Oc1ccc(C(c2ccc(OC(C)=O)cc2)c2ccccn2)cc1`: the Potency result in test [1], in [2], in [3], in [10], in test [6] and in [7] was “inactive” throughout. Moreover, the Potency entry in test [8] was “inactive”. In addition, the max response in test [4] was -20.4% (inactive).

In the case of `O=C(O)c1cc(=O)[nH]c(=O)[nH]1`, the Potency entry in test [1], in test [2], in [3], in [6], in [7] and in [8] was “inactive” each time. In addition, in [9], the Potency result is “inactive”. In addition, in test [4], the max response is 10.8% (inactive) and 0.747% (inactive).

In the case of `CC(C)(C)c1cccc(C(C)(C)C)c1O`, the Potency in test [1] is 47.9 µM (active) and inactive; in test [2], 38 µM (active) and inactive; in test [4] it was 21.4 µM (active). Further, the max response in test [4] is 1.57% (inactive). Moreover, the Potency result in [6], in [7], in test [8] and in [9] was “inactive” throughout.

In the case of `CN(Cc1cnc2nc(N)nc(N)c2n1)c1ccc(C(=O)N[C@@H](CCC(=O)O)C(=O)O)cc1`, the Potency result in [1], in test [2], in test [3], in test [6], in [7] and in test [8] was “inactive” throughout. For the same molecule, in test [9], the Potency entry is “inactive”. Further, the Potency in test [4] is 49 nM (active) and 53.5 nM (active).

For `CC(=O)[C@H]1CC[C@H]2[C@@H]3CC=C4C[C@@H](O)CC[C@]4(C)[C@H]3CC[C@]12C`, the Potency entry in test [1], in test [2], in test [3], in [10], in [6] and in test [7] was “inactive” throughout. Also, the Potency entry in test [8] and in [9] was “inactive” each time. Also, in test [4], the max response was -23.7% (inactive).

In the case of `CCCCCCCCCCC(CO)CCCCCCCC` (stereo not drawn), the Potency result in [1], in [2], in test [3], in [5], in test [6] and in [7] was “inactive” each time. Also, the Potency entry in [8] and in [9] was “inactive” throughout. Moreover, in [4], the max response is 5.36% (inactive) and 2.58% (inactive).

Take `Clc1ccc(Sc2cc(Cl)c(Cl)cc2Cl)cc1`: the Potency result in test [1], in test [2], in test [3], in test [10], in test [6] and in test [7] was “inactive” throughout. Besides, the Potency entry in [8] and in test [9] was “inactive” each time. Further, the max response in test [4] is -26.8% (inactive) and 1% (inactive).

On to `NCCS(=O)(=O)O`, for which the Potency entry in [1], in test [2], in test [5], in test [10], in test [6] and in test [7] was “inactive” in each case. Besides, the Potency result in test [8] and in [9] was “inactive” each time. In addition, in test [4], the max response was 13.2% (inactive) and 2.94% (inactive).

For the molecule `C=C[C@@]1(C)CC(=O)[C@]2(O)[C@@]3(C)[C@@H](O)CCC(C)(C)[C@@H]3[C@H](O)[C@H](OC(C)=O)[C@@]2(C)O1`, the Potency entry in test [1], in test [2], in [3], in test [6], in [7] and in test [8] was “inactive” each time. Further, the Potency result in test [9] was “inactive”. Also, the max response in [4] was -11.8% (inactive).

`NCCN`: the Potency result in test [1], in test [2], in [3], in [7], in [8] and in test [9] was “inactive” each time. Further, the max response in test [4] is 7.37% (inactive) and 0.29% (inactive). The Potency entry in [6] was “inactive and 21.9 µM (active)”.

For `C=C[Si](OCCOC)(OCCOC)OCCOC`, the Potency result in test [1], in test [2], in [5], in test [10], in [6] and in [7] was “inactive” throughout. Besides, the Potency result in [8] and in test [9] was “inactive” throughout. The max response in test [4] is 5.17% (inactive) and 4.57% (inactive).

As for `O=S1(=O)CCCO1`, the Potency entry in test [1], in test [2], in [3], in test [10], in [6] and in test [7] was “inactive” in each case. Besides, the Potency result in test [8] and in test [9] was “inactive” each time. For the same molecule, the max response in test [4] is 5.89% (inactive) and 10.2% (inactive).

The record behind these values is PubChem BioAssay (Tox21).
